Measurements taken from PubChem BioAssay AID2673 (National Center for Advancing Translational Sciences (NCATS), 2010).
Results filed as inconclusive are left out. Unmarked numbers belong to inactive results. Active and inactive are the calls of the source. Calls come from the whole dose curve; as a rule, active = well fitted activation curve with a large enough effect; inconclusive = small, poorly fitted or top-dose-only effect; inactive = no such curve, though single readings can be large or run the other way.

Test: qHTS Multiplex Assay to Identify Dual Action Probes in a Cell Model of Huntington: Cytoprotection confirmation (ATP)
Conditions: PC12 HttQ103 induced, ATP luminescence 40 h; series mostly up to 46.1 µM; cytoprotection, positive = protection: at the top concentration
Text: NIH Chemical Genomics Center [NCGC]
NIH Molecular Libraries Probe Production centers Network [MLPCN]
Assay Submitter (PI): Wei Zheng
Huntington's disease is a neurodegenerative disorder caused by a trinucleotide repeat expansion in Exon 1 of the Huntingtin gene. The CAG trinucleotide encodes glutamine and polyglutamine expansions cause cell death in selective areas of the brain. Huntington polyglutamine repeats have the tendency to form aggregates which are observable in later stages of the disease. The exact nature of the aggregates, whether toxic, protective, or insignificant, is unclear.
A stable PC12 cell line containing a gene fusion of Exon 1 of the Huntingtin gene linked to GFP under the control of the inducible ecdysone promoter were used as the cell-based model of Huntington Disease for high throughput screening. Exon 1 of the Huntingtin gene contained an expansion of 103 polyglutamines (Q103) which, when expressed, caused cell death and distinct, bright GFP aggregates. The amount of cell death and the size and intensity of GFP aggregates increased over time and induction level. The cell death were quantified with a measurement of ATP content in the cells. A maximal 40-50% of cell death was observed when the Huntington gene was induced in this cell line.
We optimized this assay in a homogeneous 1536 well format. A quantitative high throughput screen (qHTS) was conducted on the PC12 cells which were induced to express the toxic fusion construct. Small molecules which prevented cell death were identified by using a luminescent ATP quantification method (Perkin Elmer's ATPlite).
PC12 cells stably containing a construct with an ecdysone inducible promoter expressing GFP fused to the exon 1 of HTTQ103 (Huntington protein which containing a 103 ployglutamine expansion) were used.
NCGC Assay Protocol Summary:
Sequence, Parameter, Description
1, Reagent, 5 uL 1500 cells/well 1536 TC treated White clear bottom plate
2, Compound, 23 nL Tebufenozide inducer (100 nM final) to all columns
3, Compound, 23 nL 40 uM to 0.5 nM Libraries
5, Reagent, 5 ul ATPLite cell death assay reagent
6, Detector, 4 sec integration with a Viewlux Luminescent
Media consisted of phenol red free DMEM + 5% equine serum (Hyclone # SH30072.03 ), 5% supplemented Bovine Calf Serum (Hyclone # SH30074.03 ), 1x pen/strep, no G418

Row | SMILES | cytoprotection, positive = protection [%] | Potency
1 | CC[C@]1(C2=NCCN2)Cc2ccccc2O1 | -1.9 | –
2 | O=C1C=C2C=C[C@H]3C[C@@]2(O1)[C@H]1CCCCN31 | 58 | –
3 | Oc1cc(Cl)ccc1Oc1ccc(Cl)cc1Cl | -9.42 | –
4 | O=C1C=C2C=CC3C[C@@]2(O1)C1CCCCN31 (stereo partly drawn) | – | 12.6 µM (active)
5 | O=C1C=C2C=C[C@H]3C[C@]2(O1)[C@@H]1CCCCN13 | 66.7 | –
6 | C[C@@]1(CO)[C@H](O)CC[C@@]2(C)[C@H]1CC[C@H]1C[C@@H]3C[C@@]12CC[C@]3(O)CO | -47.8 | –
7 | CCC(C)C(=O)OC1C(O)C2C(CN3CC(C)CCC3[C@]2(C)O)C2C[C@]34O[C@@]5(O)C(OC(=O)C(C)(O)CC)CCC3(C)C5C(OC(C)=O)C(OC(C)=O)C4[C@@]21O (stereo partly drawn) | -18.1 | –
8 | C[C@H]1CC[C@@]2(NC1)O[C@@H]1C[C@H]3[C@@H]4CC=C5C[C@@H](O)CC[C@]5(C)[C@@H]4CC[C@]3(C)[C@@H]1[C@@H]2C | 3.58 | –
